This passage reports survival results from PubChem BioAssay AID463173 (ICCB-Longwood Screening Facility, Harvard Medical School, 2010).

Each structure is given as a SMILES string. Hit rate of the full screen: of about 52,000 compounds, about 4,300 (8.3%) were called active. The full list was thinned out, with actives kept by preference. A number with no mark means an inactive call. No stated cut-off is given here; in the data, active means survival mostly below about 52% (no sharp cut-off); inactive means mostly above about 56%.

This experiment relates to DeltatarO mutant. Nature of the experiment: growth inhibition of S. aureus wild type versus tarO mutant, primary screen, teichoic acid synthesis inhibitors, RN4220, OD600 (AID 463173). As to conditions: OD600, 18 h, hits give low values, screened at 18.75 µg/mL (by protocol).
On to `COc1cccc(OC)c1C(=O)Nc1cccc(-c2cn3ccsc3n2)c1`, for which the survival is 82%.

Take `Cc1cc(C(=O)N2CCN(c3ccccc3)CC2)c2c(C)nn(-c3cccc(F)c3)c2n1`: the survival is 91%.

Turning to `Cc1ccc(NC(=O)CC(c2ccc(F)cc2)N2Cc3ccccc3C2=O)cc1C` (centres undefined), the survival is 74%.

For the compound `O=C(O)CCC(=O)Nc1sc2c(c1C(=O)Nc1ccccc1)CCCCC2`, the survival is 92%. With `NC(=O)c1ccccc1NS(=O)(=O)c1ccccc1`, the survival is 97%.

In the case of `CC(=O)c1ccc(NC(=O)c2cccc(NC(=O)N3CCSc4ncccc43)c2)cc1`, the survival was 79%.

Regarding `Cn1c(=O)c2c(-c3ccccc3)n3c(c2n(C)c1=O)C(c1cc(Cl)ccc1O)Nc1ccccc1-3` (centres undefined), the survival was 1% (active). For the compound `CCn1cc(C(=O)OCC(=O)Nc2cc(Cl)ccc2C)c(=O)c2ccc(C)nc21`, the survival is 74%. As to `CCCCCOc1ccc(C(=O)CCN2CCOCC2)cc1`, the survival was 90%. The result for `Cc1[nH]n2c(=O)cc(-c3ccc(Cl)cc3)nc2c1-c1ccccc1` reads 3% (active); that for `COc1ccc(OCc2nc3ccccc3n2Cc2ccc(C(C)(C)C)cc2)cc1`, -9% (active). The result for `Cc1ccc(-c2nnn3c2nc(NCCc2ccccc2)c2ccccc23)cc1` reads 112%; that for `Cc1ccccc1COC(=O)c1ccc(-c2nnn(Cc3ccccc3F)n2)cc1`, 54%. For the compound `CC(C)Sc1ncc(Cl)c(C(=O)Nc2ccc(S(=O)(=O)N3CCCCC3)cc2)n1`, the survival is 57%.

Turning to `CC1CCC(NC(=O)C2(C)Cc3ccccc3C(=O)N2Cc2ccccc2Cl)CC1` (centres undefined), the survival was 48%. `COc1ccc(/C=C/c2nc(C#N)c(N3CCCCC3)o2)cc1OC`: the survival was 76%.

Turning to `CC(C)(C)c1ccc(C(=O)Nc2nc3nc(-c4ccccc4)cc(=O)n3[nH]2)cc1`, the survival is 94%. The result for `Cc1ccc(N2CCN(C(=O)c3c(C)oc4ncnc(N5CCCCC5)c34)CC2)c(C)c1` reads 77%; that for `O=C1c2ccccc2C(=O)N1COc1cccc2cccnc12`, 97%. `Cc1cccc(N2CCN(C(c3ccccc3)c3nnc(-c4ccccc4F)o3)CC2)c1C` (centres undefined): the survival is 58%. The result for `COc1ccc(-c2nn(-c3ccccc3)cc2C(=O)Nc2ccccc2OC)cc1` reads -2% (active); that for `CCOC(=O)c1cc2c(=O)n3ccccc3nc2n(Cc2ccco2)c1=NC(=O)c1cccc(C)c1`, 33% (active); that for `CC(=O)NNc1ncnc2c1cnn2-c1ccccc1`, 46% (active). Regarding `CCOc1ccc(-n2c(=O)c3c(C)c(C)sc3n(CC(=O)N3CCC(C)CC3)c2=O)cc1`, the survival was 71%.

As for `COc1ccc(NC(=O)c2oc3ccccc3c2NC(=O)c2cc3ccccc3o2)cc1`, the survival was 89%. With `CCCc1cc(=O)[nH]c(Nc2ccc(C)c(O)c2)n1`, the survival was 57%. As for `COc1ccc(-c2csc(-c3c(N)c(C(=O)c4ccccc4)n4ccccc34)n2)cc1`, the survival is 77%. As to `CCCOc1ccc(-c2nc3ccc(Br)cc3c(=O)o2)cc1`, the survival was 81%. The result for `COc1cccc(NC(=O)Cn2c(=O)n(-c3cccc(OC)c3)c(=O)c3c4c(sc32)CCCC4)c1` reads 107%; that for `COc1cccc(CNCCSc2nnnn2C)c1OCc1ccc(Cl)cc1`, 62%; that for `COC(=O)c1sc2cccc(F)c2c1S(=O)(=O)Nc1cc(OC)cc(OC)c1`, 8% (active). As for `CCn1c2ccccc2c2cc(NC(=O)COc3cccc(C)c3)ccc21`, the survival was 27% (active).

Turning to `CCCOc1ccc(C2c3c(-c4ccccc4O)n[nH]c3C(=O)N2Cc2cccnc2)cc1` (centres undefined), the survival is 3% (active). As for `CCNC(=O)CC1C(=O)N(c2ccc(C)cc2)C(=O)N1CCC(C)C` (centres undefined), the survival was 91%.

For `CC(C)c1ccc(NC(=O)CSC2=Nc3ccccc3C3=NC(CCC(=O)NC4CCCCC4)C(=O)N23)cc1` (centres undefined), the survival was 88%. Turning to `CCOc1ccc(CNC(=O)c2ccc3[nH]c(C)c(C)c3c2)cc1OC`, the survival is 67%. For the compound `Cc1ccc(NC(=O)CSc2nc3ccccc3nc2Cc2ccccc2)c(Cl)c1`, the survival was 99%.

As to `Cc1cc(N2CCN(C)CC2)nc2ccc(NC(=O)Nc3ccc(Cl)cc3)cc12`, the survival was 72%. In the case of `CC(C)(C)OC(=O)N1CCC(c2c(C(=O)NCCN3CCc4ccccc4C3)cnn2-c2ccc(F)cc2)CC1`, the survival was 68%. Consider `Cc1cc(C)nc(SCCC(=O)N(C)C)n1`, for which the survival is 84%. Take `COc1ccccc1N1CCN(C(=O)c2cc3c(-c4ccccc4F)nn(C)c3s2)CC1`: the survival was 46% (active). With `CCC1CCCCN1CCCNC(=O)c1ccc2c(c1)sc1nc(-c3ccc(F)cc3)cn12` (centres undefined), the survival was 14% (active). `Cc1ccc(Cl)cc1Nc1nn2c(=O)c3ccc(C(=O)NC4CCC(C)CC4)cc3nc2s1` (centres undefined): the survival was 100%. As to `CCc1c(C)c2ccc(O)c(CN3CCN(c4ccc(OC)cc4)CC3)c2oc1=O`, the survival was 55%.

Regarding `Cc1ccc2oc(C(=O)Nc3sc4c(c3C(=O)NCc3ccco3)CCC4)cc(=O)c2c1`, the survival is 82%. `COc1cccc(Nc2ccc3cc(S(=O)(=O)N4CCC(C)CC4)ccc3n2)c1`: the survival is 88%. As to `COc1ccc(C(=O)/C=C/c2cn(CC(O)CN(CC(C)C)CC(C)C)c3ccccc23)cc1` (centres undefined), the survival was 58%.

As for `Cc1ccc(NS(=O)(=O)c2ccc3c(c2)CCN3C(=O)C2CC2)c(C)c1`, the survival was 58%. For `COc1ccc(S(=O)(=O)N(CC(=O)Nc2cc(C)cc(C)c2)c2ccc(Cl)cc2)cc1`, the survival was 77%. The result for `O=C(CC1(c2ccc(Cl)cc2)C(=O)c2ccccc2C1=O)N1CCOCC1` reads 79%; that for `Cc1cccc(NC(=O)c2oc3ccc(S(=O)(=O)N4CCCCC4)cc3c2C)c1C`, 71%; that for `O=C(NCc1cccs1)c1nn(-c2ccccc2)nc1CO`, 84%. For `CCOC(=O)c1noc2ncnc(Nc3cccc(OC)c3)c12`, the survival is 73%. For `CN1C(=O)Cc2cc(S(=O)(=O)CCC(=O)Nc3ccccc3)ccc21`, the survival is 83%. As to `COc1cccc(-c2noc(-c3cc(C(C)C)[nH]n3)n2)c1OC`, the survival was 73%. Take `O=c1c2cccnc2n(Cc2cccc(F)c2)c(=O)n1Cc1ccccc1Cl`: the survival was 91%. Consider `COC(=O)NCC(c1cccnc1)N1CCN(c2ccc(F)cc2)CC1` (centres undefined), for which the survival was 83%.

For the compound `COc1ccc(CCn2c3c(c(=O)[nH]c2=O)C(NC(=O)c2ccccc2)(C(F)(F)F)C(=O)N3)cc1OC` (centres undefined), the survival was 58%.

On to `O=C(CSc1nc(-c2ccccc2)cc(=O)[nH]1)Nc1ccccc1F`, for which the survival was 89%. The result for `N#C/C(=C/c1ccc(Cl)cc1)c1nc(-c2ccc(Br)cc2)cs1` reads 65%; that for `Cc1ccc(Cn2cc(S(=O)(=O)c3ccc(Cl)cc3)c(=O)c3cc4c(cc32)OCO4)cc1`, 77%. On to `Cc1ccc(NC(=O)C(Cc2c[nH]c3ccccc23)NC(=O)OC(C)(C)C)c(C)c1` (centres undefined), for which the survival was 27% (active).

Take `COc1ccccc1C(=O)Nc1ccc(-c2cc(C(F)(F)F)nn2-c2ccccc2)cc1`: the survival is 45%.

In the case of `COc1ccccc1CNC(=O)CCn1c(=O)c2ccccc2n(CC(=O)Nc2ccc(C)cc2C)c1=O`, the survival is 86%. Consider `Cc1nc2ccccn2c(=O)c1NC(=O)c1ccccc1Cl`, for which the survival is 131%. Turning to `Cc1ccc(CCNc2nc3ccccc3c3nc(-c4cccnc4)nn23)cc1`, the survival was 66%.

For `COc1ccccc1N1CCN(C(=O)Cn2cnc3onc(-c4ccc(F)cc4)c3c2=O)CC1`, the survival was 84%. Consider `CC(C)(C)OC(=O)N1CCC(c2nnc(SCc3ccccc3Cl)o2)CC1`, for which the survival is -1% (active). As to `COCCn1c(SCC(=O)Nc2ccc(F)c(Cl)c2)nc2c(oc3ccccc32)c1=O`, the survival was 44% (active). The result for `O=C1Nc2ccccc2Oc2cc(Oc3ccccc3)ccc21` reads 33% (active).

Regarding `Cc1ccc2nc(Cl)c3cc(C(=O)N4CCCCC4C)sc3c2c1` (centres undefined), the survival is 23% (active). With `Cc1ccc(Cc2nc3ccccc3nc2SCC(=O)N2CCN(c3ccccc3F)CC2)cc1`, the survival was 49%.

Take `Cc1cccc(-c2noc(CCCC(=O)NCc3ccco3)n2)c1`: the survival was 42% (active). For `COc1ccc(Nc2ncnc3c2cnn3C)c(OC)c1`, the survival was 89%.

Regarding `Cn1cccc1/C=N/NC(=O)c1ccccn1`, the survival was 77%. The result for `Cc1cc(-c2nc3ncccc3o2)ccc1NC(=O)c1ccc(Br)cc1` reads 174%; that for `CCOc1ccc(NC(=O)CC2C(=O)N(c3ccc(OC)cc3)C(=O)N2C2CCCCC2)cc1` (centres undefined), 110%; that for `Cc1ccc(C)c(Cn2c3ccccc3c3cnn(CC(=O)NCC(C)c4ccccc4)c(=O)c32)c1` (centres undefined), 72%.

On to `CCCSc1ncc(Cl)c(C(=O)Nc2c(C(=O)c3ccc(C)cc3)oc3ccccc23)n1`, for which the survival is 56%. For the compound `Cc1ccc(-n2ncc(C(=O)NCCCN3CCN(C)CC3)c2C2CCN(C(=O)OC(C)(C)C)CC2)c(C)c1`, the survival is 105%. The result for `O=C(Nc1cccc(OCc2cc(=O)n3ccccc3n2)c1)Nc1cccc(C(F)(F)F)c1` reads -4% (active); that for `O=C(c1ccco1)n1nc(-c2ccccc2)nc1NCc1ccc(F)cc1`, 65%. Consider `CCCC12CN3CC(CCC)(CN(C1)C3c1c(C)[nH]c(=O)[nH]c1=O)C2=O` (centres undefined), for which the survival is 109%. On to `Cc1ccc(C(=O)CSc2ncn(-c3ccccc3)n2)c(C)c1`, for which the survival is 42%. Consider `CCOC(=O)c1cc2occc2n1CCc1ccccc1`, for which the survival was 101%. With `CCc1nn(CCCC(=O)N2CCN(c3ccc(OC)cc3)CC2)c(=O)c2cc3occc3n12` the figure was 87%; with `CN1CCC(OC(=O)COc2ccc(F)cc2)CC1`, 79%; with `COc1cccc(-c2cc(C(=O)NCc3ccc(F)cc3)no2)c1`, 30% (active). Regarding `COc1ccc(CNS(=O)(=O)c2ccc(-c3cc(C(F)(F)F)on3)s2)cc1OC`, the survival was 118%.
